Measured values reported in PubChem BioAssay AID651567 (National Center for Advancing Translational Sciences (NCATS), 2012).
The campaign covered roughly 1,200 compounds. About 10 (0.8%) were called active. Not shown: some 4% with an inconclusive outcome. This is one part of a sample in which actives are shown more often than they occur. Values without a mark were called inactive. Calls follow the shape of the dose curve; as a rule, active = well fitted inhibition curve with a large enough effect; inconclusive = small, poorly fitted or top-dose-only effect; inactive = no such curve, though single readings can be large or run the other way.

Test: qHTS Assay to Find Inhibitors of Chronic Active B-Cell Receptor Signaling: Hit Validation in OCI-Ly3 Assay
Conditions: OCI-Ly3 IkB-luciferase reporter, Chroma-Glo luminescence, 4 h; series mostly up to 46.1 µM; activity change, negative = inhibition: at the top concentration
From the text: Diffuse large B-cell lymphoma (DLBCL) is the most common category of non-Hodgkin lymphoma, with ~20,000 new cases per year in the United States. DLBCL should be regarded as a collection of different neoplasms. Microarray gene expression analysis has defined two principal types of DLBCL, named for their similarity to normal B cell stages or activation states: a germinal center B-cell (GCB) type, and an activated B-cell (ABC) type. In ABC-DLBCL, a constitutive high-level activity of the NF-kappaB family of transcription factors has been observed (1) and NF-kappaB target genes are more highly expressed in ABC primary tumors than in GCB tumors. Functional studies have shown a constitutive high-level activity of the IkappaB (inhibitor of kappa-B) kinase (IKK) complex. […] Further analysis of DLBCL primary tumors for NF-kappaB target gene expression imply that although CARD11 is required for constitutive IKK activity in all ABC-DLBCL lines, mutations in CARD11 may be the root cause of IKK activation only in lines or tumors with such mutations. In other words, CARD11 mutations may explain NF-kappaB activation in only 10% of ABC-DLBCL cases. […] This process has been termed 'chronic active BCR signaling' (CABS). The goal of this screen is to find small-molecule inhibitors of the CABS pathway found in ABC-DLBCL lines using a cell-based assay that measures IkappaBalpa stability, which has already been extensively validated in the OCI-Ly3 line (PubChem AID:445; REF: 4). […] Hits from the primary screen were tested in this selectivity secondary assay. NIH Molecular Libraries Probe Production Network [MLPCN] NIH Chemical Genomics Center [NCGC] MLPCN Grant: R03 DA031086 PI Name: Dr. R. Eric Davis
Cells were seeded in 1536-well plates at 5000 cells/3ul in IMDM medium containing 0.5% FBS, w/o phenol red, L-glutamine, 25 mM HEPES, 3 mg/ml sodium bicarbonate. After centrifugation for 1 min. at 1000 rpm, 23 nl of compounds or DMSO were delivered to each well using a pin tool. Then 1ul 80ng/ml doxycycline was dispensed into white solid 1536-well plates and the plates were incubated at 37C/5% C02 in a cell incubator for 4 hrs. Then 4 ul Chroma-Glo luminescent substrate mix (Promega) was added to each well. The plate was incubated at R.T. for 10-15 min. The plates were measured on a ViewLux plate reader for green luminescence (540/20 nm filter) and red luminescence (618/8 nm filter). The green and red luminescent signals were corrected for red and green luminescence filter overlap using previously determined filter calibration constants (determined using the procedure outlined in the Promega Technical Manual). The %Activity was determined from the ratio of corrected green/red luminescent values. Green luminescent and ratio %Activity was determined by normalizing to the difference in signal between basal cells (0% Activity) and cells incubated with 10 uM of the proteasome inhibitor MG-132 (100% Activity). Red luminescent %Activity was normalized to the difference between red luminesence in basal cells (0%Activity) and zero luminescence (-100% Activity). Concentration-response curves were fitted to the signals arising from the green luminescence (I-kappa-B-alpha-luciferase fusion; IkB-luc) and the red luminescence (unfused luciferase; luc) as well as the calculated ratio. The concentration-effect curves were then classified based on curve quality (r2), response magnitude and degree of measured activity. Compounds were then categorized based on their concentration-response curves for all three datasets (Ikb-luc, luc and ratio).
% is scaled to controls: 0 for no effect and ±100 for the full control effect; potency is read from the fitted curve at half-maximal effect.

Row | Structure (SMILES) | activity change, negative = inhibition [%] | Potency
1 | COc1cc2c(cc1OC)C(c1ccc(OC)c(OC)c1OC)CC(=O)N2 (configuration not stated) | -0.252 | –
2 | CC(C)Oc1ccccc1C1CC(=O)Nc2cc3c(cc21)OCCO3 (configuration not stated) | -4.7 | –
3 | CCOc1ccc(C(=O)c2cc([N+](=O)[O-])ccc2N2CCOCC2)cc1 | -3.09 | –
4 | CC[C@]12c3[nH]c4cc(CCC(=O)N(C)C)ccc4c3CCN1C(=O)[C@@H](CC(=O)NCC13CC4CC(CC(C4)C1)C3)C[C@@H]2C(=O)N1CCN(C(=O)c2ccco2)CC1 | -3.16 | –
5 | CCOc1cc(/C=C(/C#N)C(=O)Nc2ccc(O)cc2)cc(Br)c1O | -11.9 | –
6 | COc1c(Br)cc(Br)cc1/C=N/NC(=O)c1cccnc1 | -0.0712 | –
7 | C#CCOc1ccc(C2C3=C(COC3=O)Nc3cc4c(cc32)OCO4)cc1OC (configuration not stated) | -3.1 | –
8 | COc1ccccc1NC(=O)Cn1nnc(C(=O)NCc2cccs2)c1N | -0.743 | –
9 | Cc1cccc(OCCN2C(=O)C(=O)c3cc(C)ccc32)c1 | -1.66 | –
10 | CCc1ccccc1NC(=S)N=Nc1c(O)n(C)c2ccc(S(=O)(=O)N3CCOCC3)cc12 | -9.04 | –
11 | CCOc1ccc(C(=O)NC(=S)Nc2cccc(S(=O)(=O)NC3=NCCC3)c2)cc1 | -4.42 | –
12 | COc1ccc(-c2noc(CSc3nc(N)c(-c4ccccc4)c(=O)[nH]3)n2)cc1OC | -0.927 | –
13 | C/C(Cl)=C\Cn1c(O)c(N=NC(N)=S)c2cc(Br)ccc21 | 64.8 | –
14 | Oc1ccc(-c2nnc(Nc3cccc(O)c3)c3ccccc23)cc1 | -1.7 | –
15 | CCOCCOC(=O)c1[nH]c2c(c1C)C(=O)CC(c1ccccc1)C2 (configuration not stated) | -0.56 | –
16 | CCN1C(=O)c2cccc3c(NC(=O)c4ccc(OC)c(OC)c4)ccc1c23 | -6.01 | –
17 | Cc1ccc2[nH]c(-c3cccc(F)c3)cc(=O)c2c1 | -3.54 | –
18 | O=C(Nc1ccc([N+](=O)[O-])cc1)Nc1ccon1 | -2.62 | –
19 | CCOC(=O)CSc1nc(C)c2cccc(C)c2n1 | 0.225 | –
20 | Cc1onc(-c2ccccc2)c1-c1nc2cc(Cl)ccc2c(=O)o1 | -14.1 | –
21 | CC(=O)N1c2ccc(C)cc2C(c2ccccc2)CC1C (configuration not stated) | -2.03 | –
22 | COc1ccc2c(c1)c(/C=N/Nc1nc3ccccc3[nH]1)c(C)n2C | -10 | –
23 | COc1ccccc1C(=O)Nc1ccccc1SC(=O)c1ccccc1OC | -25.4 | –
24 | COc1ccc(-c2c(C)nn3c(N)c(C#N)cnc23)cc1OC | 0.123 | –
25 | CCCCC[C@H](O)/C=C/[C@@H]1[C@@H](C/C=C\CCCC(=O)O)[C@@H](O)C[C@H]1O | -0.871 | –
26 | COc1cc(/C=C/c2ccc3cccc(O)c3n2)cc(OC)c1OC | 122 | –

Row | Structure (SMILES) | activity change, negative = inhibition [%] | Potency
27 | CCCCOc1ccc(Br)cc1/C(C)=N/NC1=NCCN1 | -0.15 | –
28 | COc1ccc(-c2cc(C(F)(F)F)n3nc(C(=O)NCCCn4ccnc4)cc3n2)cc1 | -0.239 | –
29 | S=c1nc2ccccc2c2nc(-c3ccccc3)[nH]n12 | 18.3 | –
30 | COc1ccccc1-n1cnc2cc(NCc3cccs3)ccc21 | 40.4 | –
31 | CC1=Nc2cc(C(=O)NCc3ccco3)ccc2Sc2ccc(C)cc21 | -2.52 | –
32 | COc1ccc(C(=O)c2ccc(N(C)C)cc2)c2ccccc12 | -4.15 | –
33 | COc1cccc(CSc2nc3ccccc3cc2C=O)c1 | -1.56 | –
34 | O=C(N/N=C/c1ccc(O)cc1)c1[nH]c2ccc(Br)cc2c1-c1ccccc1 | -7.64 | –
35 | COc1cc(OC)cc(C(=O)NCC(=O)N2CC=C(c3ccccc3)CC2)c1 | -2.46 | –
36 | COc1ccccc1-c1cc(C(=O)NCCc2ccccc2)no1 | -4.78 | –
37 | COc1cccc(-c2nnc(Nc3nc4c(F)cccc4s3)o2)c1 | 37.5 | –
38 | CCCCC[C@H](O)/C=C/[C@@H]1[C@@H](CCCCCCC(=O)O)[C@@H](O)C[C@H]1O | -1.13 | –
39 | CCCNS(=O)(=O)c1cccc(C(=O)OCc2cc(=O)oc3cc(OC)ccc23)c1 | -16.4 | –
40 | O=C(/C=C/c1ccccc1Cl)c1cccnc1 | -0.735 | –
41 | COc1cc2c(cc1OC)C(c1cc3cc(OC)c(OC)cc3[nH]c1=O)N(C(=O)C1CC1)CC2 (configuration not stated) | -0.249 | –
42 | COC(=O)c1cc(C(=O)N2CCN(c3cccc(Cl)c3)CC2)cc([N+](=O)[O-])c1 | -3.03 | –
43 | COc1cc(S(=O)(=O)N2CCCCC2)ccc1NC(=O)/C=C/c1ccccc1 | -1.13 | –
44 | CCOc1ccccc1/C=N/Nc1nc2c(N)ncnc2n1[C@H]1O[C@@H](CO)[C@H](O)[C@@H]1O | 0.035 | –
45 | COc1ccccc1-c1nnc(Nc2nc3c(OC)cccc3s2)o1 | 14.5 | –
46 | O=C(Nc1ccc(N2CCN(C(=O)c3ccc(Cl)cc3)CC2)cc1)c1ccc([N+](=O)[O-])o1 | – | 16.4 µM (active)
47 | COc1ccc(OC)c(-c2cc(C(=O)Nc3c(C)nn(Cc4ccccc4)c3C)no2)c1 | -2.57 | –
48 | CC1=CC(C)(C)N(S(=O)(=O)c2ccc(C)cc2)c2ccccc21 | -3.65 | –
49 | O=C(O)CCCN1C(=O)/C(=C\c2ccccc2OCc2ccccc2)SC1=S | -3.44 | –
50 | COc1cccc(Nc2sc(C(=O)c3ccc(Cl)cc3)c(N)c2C(=O)NCc2ccc(C)cc2)c1 | -1.56 | –
51 | COc1ccc(C=C2c3ccccc3C(=O)c3ccccc32)c(OC)c1 | -2.64 | –
52 | O=C(/C=C/c1cccc(Cl)c1)c1nc2ccccc2[nH]1 | 0.678 | –
